Data from the supplement of paper PMC11732987, “Enantioselective OTUD7B fragment discovery through chemoproteomics screening and high-throughput optimisation” (Communications Chemistry, 2025).

Tests used:
Assay in all cases: log2 ratio of Biotin-Ahx-Ub-VS probe labelling (fragment/DMSO); higher = less target engagement (more negative = stronger competition), active = hit call of the paper (q ≤ 0.05, log2 ratio ≤ -1)
Conditions in all cases: compound concentration: 200 uM; treatment time: 3 h
USP42 = target: T1, USP42 (UniProt Q9H9J4)
T1 sequence (whole entry): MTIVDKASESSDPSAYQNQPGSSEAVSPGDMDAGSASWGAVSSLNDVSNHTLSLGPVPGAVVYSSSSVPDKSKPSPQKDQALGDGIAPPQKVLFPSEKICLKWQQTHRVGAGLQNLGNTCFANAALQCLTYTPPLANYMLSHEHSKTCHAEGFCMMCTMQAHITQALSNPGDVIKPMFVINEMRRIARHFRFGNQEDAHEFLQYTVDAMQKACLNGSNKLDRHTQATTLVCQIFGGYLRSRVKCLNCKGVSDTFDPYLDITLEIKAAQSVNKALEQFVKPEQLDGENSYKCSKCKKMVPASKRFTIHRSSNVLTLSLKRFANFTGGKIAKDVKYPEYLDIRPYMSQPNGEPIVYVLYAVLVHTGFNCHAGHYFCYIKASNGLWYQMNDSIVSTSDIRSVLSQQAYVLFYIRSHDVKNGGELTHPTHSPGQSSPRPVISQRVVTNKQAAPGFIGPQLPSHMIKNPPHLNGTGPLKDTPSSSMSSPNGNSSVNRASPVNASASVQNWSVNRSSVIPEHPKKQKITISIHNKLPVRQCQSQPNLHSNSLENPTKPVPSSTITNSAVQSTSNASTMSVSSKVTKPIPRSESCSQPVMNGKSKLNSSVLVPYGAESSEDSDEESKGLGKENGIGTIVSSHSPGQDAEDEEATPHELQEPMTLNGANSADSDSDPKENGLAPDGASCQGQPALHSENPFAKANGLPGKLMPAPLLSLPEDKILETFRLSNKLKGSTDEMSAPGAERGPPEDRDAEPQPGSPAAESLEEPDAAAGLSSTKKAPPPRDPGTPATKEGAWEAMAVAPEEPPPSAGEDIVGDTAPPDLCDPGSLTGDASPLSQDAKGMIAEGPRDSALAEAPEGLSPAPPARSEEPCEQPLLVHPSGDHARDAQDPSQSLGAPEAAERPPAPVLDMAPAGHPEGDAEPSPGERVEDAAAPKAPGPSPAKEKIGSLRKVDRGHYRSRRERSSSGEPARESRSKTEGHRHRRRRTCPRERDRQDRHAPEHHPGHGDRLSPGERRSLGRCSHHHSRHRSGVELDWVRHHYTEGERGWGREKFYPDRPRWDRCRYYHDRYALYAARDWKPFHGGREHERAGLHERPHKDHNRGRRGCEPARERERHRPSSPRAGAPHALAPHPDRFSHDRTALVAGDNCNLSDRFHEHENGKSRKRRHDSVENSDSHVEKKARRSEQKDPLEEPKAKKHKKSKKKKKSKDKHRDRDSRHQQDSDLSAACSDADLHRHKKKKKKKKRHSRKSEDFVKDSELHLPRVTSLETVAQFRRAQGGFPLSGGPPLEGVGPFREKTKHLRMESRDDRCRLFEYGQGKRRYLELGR
Procedure, shortened: (§1)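 Average log2 ratios of fragment over vehicle were obtained by unpaired t-test from global-median-normalised Spectronaut label-free quantities. Proteins with ≥2 unique peptides were included. HEK293T lysate (495 µg per sample) was treated in triplicate with fragment at 200 µM or vehicle for 3 h, then with Biotin-Ahx-Ub-VS at 0.5 µM final for 1 h, and labelled DUBs were NeutrAvidin-enriched and run by diaPASEF LC-MS/MS.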

USP46 = USP46 (UniProt P62068)
Procedure, shortened: as §1

USP47 = target: T2, USP47 (UniProt Q96K76)
T2 sequence (whole entry): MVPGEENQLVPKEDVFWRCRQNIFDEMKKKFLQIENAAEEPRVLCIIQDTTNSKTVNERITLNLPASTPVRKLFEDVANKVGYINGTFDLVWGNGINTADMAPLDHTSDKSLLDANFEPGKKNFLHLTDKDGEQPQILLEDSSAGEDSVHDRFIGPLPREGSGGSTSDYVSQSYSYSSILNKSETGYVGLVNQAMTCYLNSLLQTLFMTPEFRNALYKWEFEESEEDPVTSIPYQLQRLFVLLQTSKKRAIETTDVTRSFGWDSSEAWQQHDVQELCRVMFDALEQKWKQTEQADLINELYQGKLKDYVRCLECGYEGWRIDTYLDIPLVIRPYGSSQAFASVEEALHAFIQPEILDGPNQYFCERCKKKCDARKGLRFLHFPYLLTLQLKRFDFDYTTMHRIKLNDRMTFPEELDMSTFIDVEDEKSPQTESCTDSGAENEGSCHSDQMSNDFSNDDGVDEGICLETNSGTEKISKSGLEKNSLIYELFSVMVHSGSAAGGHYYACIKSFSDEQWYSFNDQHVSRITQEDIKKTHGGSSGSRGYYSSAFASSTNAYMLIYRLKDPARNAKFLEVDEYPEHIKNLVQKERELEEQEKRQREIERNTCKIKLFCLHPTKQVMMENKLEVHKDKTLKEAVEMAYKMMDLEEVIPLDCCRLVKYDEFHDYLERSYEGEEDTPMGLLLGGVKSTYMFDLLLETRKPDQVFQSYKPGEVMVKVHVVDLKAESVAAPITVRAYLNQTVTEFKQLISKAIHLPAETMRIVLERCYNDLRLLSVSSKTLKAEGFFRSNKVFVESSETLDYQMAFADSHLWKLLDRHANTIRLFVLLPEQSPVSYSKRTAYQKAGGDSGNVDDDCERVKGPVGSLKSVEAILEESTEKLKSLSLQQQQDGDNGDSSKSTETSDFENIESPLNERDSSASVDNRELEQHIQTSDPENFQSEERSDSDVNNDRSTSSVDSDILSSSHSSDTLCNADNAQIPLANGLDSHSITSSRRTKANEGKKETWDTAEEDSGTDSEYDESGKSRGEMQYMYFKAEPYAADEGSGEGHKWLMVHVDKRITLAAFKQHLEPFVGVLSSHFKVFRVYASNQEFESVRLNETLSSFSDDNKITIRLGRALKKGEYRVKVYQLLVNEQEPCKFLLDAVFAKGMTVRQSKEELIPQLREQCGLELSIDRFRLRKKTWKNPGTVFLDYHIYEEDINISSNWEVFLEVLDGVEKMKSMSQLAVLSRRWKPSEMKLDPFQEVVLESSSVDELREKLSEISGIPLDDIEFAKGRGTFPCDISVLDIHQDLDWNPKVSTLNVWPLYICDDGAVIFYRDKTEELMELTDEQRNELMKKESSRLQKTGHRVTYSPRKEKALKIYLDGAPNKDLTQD
Procedure, shortened: as §1

USP48 = target: T3, USP48 (UniProt Q86UV5)
T3 sequence (whole entry): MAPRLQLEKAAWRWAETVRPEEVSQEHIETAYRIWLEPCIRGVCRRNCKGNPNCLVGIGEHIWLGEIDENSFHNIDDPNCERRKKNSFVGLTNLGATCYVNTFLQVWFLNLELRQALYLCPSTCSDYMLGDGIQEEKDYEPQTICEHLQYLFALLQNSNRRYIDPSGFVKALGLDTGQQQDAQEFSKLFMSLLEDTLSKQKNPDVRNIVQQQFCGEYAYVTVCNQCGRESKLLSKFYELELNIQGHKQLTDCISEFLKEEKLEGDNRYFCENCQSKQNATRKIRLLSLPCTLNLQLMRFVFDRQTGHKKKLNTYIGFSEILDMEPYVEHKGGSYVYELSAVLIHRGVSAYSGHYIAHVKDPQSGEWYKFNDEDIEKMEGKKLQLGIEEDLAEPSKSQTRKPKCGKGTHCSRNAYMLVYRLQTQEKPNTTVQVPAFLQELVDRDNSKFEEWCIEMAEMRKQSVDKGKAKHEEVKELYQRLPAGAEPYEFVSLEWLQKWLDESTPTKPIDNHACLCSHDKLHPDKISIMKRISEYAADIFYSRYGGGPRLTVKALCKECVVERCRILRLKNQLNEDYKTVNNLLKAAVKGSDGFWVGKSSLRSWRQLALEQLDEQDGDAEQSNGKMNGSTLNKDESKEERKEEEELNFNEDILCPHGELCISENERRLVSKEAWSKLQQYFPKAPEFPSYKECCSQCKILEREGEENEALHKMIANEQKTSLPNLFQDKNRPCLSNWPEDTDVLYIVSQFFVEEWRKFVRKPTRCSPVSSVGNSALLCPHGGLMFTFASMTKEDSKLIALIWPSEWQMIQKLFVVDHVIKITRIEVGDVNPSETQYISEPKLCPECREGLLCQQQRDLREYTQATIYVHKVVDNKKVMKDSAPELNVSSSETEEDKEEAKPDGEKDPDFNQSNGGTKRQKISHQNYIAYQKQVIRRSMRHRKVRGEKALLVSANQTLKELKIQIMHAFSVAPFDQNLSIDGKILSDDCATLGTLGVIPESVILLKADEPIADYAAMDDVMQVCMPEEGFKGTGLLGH
Procedure, shortened: as §1

USP5 = target: T4, USP5 (UniProt P45974)
T4 sequence (whole entry): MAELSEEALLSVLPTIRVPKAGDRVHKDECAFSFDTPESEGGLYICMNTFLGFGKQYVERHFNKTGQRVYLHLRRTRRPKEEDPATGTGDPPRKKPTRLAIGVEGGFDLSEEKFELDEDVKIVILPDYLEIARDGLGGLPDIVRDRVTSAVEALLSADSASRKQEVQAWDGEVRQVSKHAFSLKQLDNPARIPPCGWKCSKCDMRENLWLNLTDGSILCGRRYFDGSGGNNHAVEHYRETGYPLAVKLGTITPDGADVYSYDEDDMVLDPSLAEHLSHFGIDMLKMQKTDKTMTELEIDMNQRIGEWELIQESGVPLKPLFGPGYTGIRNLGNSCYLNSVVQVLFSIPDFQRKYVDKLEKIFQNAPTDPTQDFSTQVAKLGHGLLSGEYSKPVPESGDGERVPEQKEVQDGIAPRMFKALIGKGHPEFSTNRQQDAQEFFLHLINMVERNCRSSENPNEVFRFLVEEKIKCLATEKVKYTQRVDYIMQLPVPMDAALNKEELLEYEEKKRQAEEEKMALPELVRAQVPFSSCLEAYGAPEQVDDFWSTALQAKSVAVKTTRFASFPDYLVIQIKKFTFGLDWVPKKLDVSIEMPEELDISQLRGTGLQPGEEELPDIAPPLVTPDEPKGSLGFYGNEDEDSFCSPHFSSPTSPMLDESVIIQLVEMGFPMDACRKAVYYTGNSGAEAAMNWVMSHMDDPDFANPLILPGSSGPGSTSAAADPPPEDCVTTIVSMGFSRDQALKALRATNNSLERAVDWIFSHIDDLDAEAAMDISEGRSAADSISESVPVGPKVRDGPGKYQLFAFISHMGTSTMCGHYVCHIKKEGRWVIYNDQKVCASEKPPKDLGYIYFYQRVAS
Procedure, shortened: as §1

USP54 = USP54 (UniProt Q70EL1)
Procedure, shortened: as §1

USP7 = USP7 (UniProt Q93009)
Procedure, shortened: as §1

USP8 = target: T5, USP8 (UniProt P40818)
T5 sequence (whole entry): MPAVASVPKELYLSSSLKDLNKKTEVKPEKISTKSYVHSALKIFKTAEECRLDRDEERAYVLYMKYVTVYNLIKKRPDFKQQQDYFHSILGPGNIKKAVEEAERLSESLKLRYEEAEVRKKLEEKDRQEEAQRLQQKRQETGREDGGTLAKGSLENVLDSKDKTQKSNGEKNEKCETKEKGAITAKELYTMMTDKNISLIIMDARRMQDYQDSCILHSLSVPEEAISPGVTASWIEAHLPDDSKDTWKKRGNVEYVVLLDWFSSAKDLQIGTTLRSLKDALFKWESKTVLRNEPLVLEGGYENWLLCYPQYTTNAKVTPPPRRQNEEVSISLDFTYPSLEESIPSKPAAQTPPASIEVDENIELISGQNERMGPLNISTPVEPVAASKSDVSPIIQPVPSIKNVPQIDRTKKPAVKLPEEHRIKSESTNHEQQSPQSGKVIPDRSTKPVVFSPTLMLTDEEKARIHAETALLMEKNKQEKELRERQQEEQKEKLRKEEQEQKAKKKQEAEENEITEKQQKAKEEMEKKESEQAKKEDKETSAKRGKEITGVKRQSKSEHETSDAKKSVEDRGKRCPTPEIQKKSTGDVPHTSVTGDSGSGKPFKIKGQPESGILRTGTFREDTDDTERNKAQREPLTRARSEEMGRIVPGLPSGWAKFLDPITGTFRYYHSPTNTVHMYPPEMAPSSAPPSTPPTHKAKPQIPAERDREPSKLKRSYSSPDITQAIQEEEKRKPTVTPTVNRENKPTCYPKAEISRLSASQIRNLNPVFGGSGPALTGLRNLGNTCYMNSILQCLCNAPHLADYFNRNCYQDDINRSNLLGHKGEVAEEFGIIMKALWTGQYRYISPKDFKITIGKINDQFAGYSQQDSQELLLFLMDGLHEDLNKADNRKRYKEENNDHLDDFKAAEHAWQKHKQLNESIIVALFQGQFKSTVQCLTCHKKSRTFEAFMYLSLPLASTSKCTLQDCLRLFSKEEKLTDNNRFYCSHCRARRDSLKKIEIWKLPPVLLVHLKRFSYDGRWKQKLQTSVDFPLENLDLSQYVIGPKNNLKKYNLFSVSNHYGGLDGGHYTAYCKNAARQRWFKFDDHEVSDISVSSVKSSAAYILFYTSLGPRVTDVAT
Procedure, shortened: as §1

USP9X = USP9X (UniProt Q93008)
Procedure, shortened: as §1

UniProt O00487 = target: UniProt O00487
Procedure, shortened: as §1

Measured: log2 ratio of Biotin-Ahx-Ub-VS probe labelling

Chain of USP7 (Q93009 whole entry, looked up): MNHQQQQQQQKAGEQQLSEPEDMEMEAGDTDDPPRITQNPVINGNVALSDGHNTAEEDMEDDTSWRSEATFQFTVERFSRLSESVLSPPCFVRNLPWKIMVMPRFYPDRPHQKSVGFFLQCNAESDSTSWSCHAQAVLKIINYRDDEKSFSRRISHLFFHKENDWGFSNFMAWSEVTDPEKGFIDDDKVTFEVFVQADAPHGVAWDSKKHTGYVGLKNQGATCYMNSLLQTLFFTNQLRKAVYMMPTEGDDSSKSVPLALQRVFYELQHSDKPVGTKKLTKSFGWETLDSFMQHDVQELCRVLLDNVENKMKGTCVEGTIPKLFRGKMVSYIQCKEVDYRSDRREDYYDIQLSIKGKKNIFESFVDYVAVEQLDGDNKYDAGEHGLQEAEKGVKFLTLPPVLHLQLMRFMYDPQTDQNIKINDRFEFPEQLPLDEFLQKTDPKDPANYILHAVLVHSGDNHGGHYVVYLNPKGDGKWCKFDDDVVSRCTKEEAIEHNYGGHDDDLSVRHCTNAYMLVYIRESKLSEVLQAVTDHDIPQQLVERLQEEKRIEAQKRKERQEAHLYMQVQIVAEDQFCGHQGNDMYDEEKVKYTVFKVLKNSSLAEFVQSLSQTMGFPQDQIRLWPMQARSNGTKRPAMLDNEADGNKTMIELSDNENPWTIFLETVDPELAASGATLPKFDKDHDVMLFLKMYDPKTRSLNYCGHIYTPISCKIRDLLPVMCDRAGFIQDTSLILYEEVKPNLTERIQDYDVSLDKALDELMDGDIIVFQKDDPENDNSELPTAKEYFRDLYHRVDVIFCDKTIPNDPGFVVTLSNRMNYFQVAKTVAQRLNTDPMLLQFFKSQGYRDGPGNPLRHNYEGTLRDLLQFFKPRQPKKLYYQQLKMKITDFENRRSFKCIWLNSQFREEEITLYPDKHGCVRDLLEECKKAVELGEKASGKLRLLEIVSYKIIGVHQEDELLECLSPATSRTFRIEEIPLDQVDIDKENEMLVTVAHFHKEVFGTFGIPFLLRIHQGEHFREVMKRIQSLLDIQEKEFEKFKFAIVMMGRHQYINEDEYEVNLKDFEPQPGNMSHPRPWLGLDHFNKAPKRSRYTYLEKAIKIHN
Chain of USP54 (Q70EL1 whole entry): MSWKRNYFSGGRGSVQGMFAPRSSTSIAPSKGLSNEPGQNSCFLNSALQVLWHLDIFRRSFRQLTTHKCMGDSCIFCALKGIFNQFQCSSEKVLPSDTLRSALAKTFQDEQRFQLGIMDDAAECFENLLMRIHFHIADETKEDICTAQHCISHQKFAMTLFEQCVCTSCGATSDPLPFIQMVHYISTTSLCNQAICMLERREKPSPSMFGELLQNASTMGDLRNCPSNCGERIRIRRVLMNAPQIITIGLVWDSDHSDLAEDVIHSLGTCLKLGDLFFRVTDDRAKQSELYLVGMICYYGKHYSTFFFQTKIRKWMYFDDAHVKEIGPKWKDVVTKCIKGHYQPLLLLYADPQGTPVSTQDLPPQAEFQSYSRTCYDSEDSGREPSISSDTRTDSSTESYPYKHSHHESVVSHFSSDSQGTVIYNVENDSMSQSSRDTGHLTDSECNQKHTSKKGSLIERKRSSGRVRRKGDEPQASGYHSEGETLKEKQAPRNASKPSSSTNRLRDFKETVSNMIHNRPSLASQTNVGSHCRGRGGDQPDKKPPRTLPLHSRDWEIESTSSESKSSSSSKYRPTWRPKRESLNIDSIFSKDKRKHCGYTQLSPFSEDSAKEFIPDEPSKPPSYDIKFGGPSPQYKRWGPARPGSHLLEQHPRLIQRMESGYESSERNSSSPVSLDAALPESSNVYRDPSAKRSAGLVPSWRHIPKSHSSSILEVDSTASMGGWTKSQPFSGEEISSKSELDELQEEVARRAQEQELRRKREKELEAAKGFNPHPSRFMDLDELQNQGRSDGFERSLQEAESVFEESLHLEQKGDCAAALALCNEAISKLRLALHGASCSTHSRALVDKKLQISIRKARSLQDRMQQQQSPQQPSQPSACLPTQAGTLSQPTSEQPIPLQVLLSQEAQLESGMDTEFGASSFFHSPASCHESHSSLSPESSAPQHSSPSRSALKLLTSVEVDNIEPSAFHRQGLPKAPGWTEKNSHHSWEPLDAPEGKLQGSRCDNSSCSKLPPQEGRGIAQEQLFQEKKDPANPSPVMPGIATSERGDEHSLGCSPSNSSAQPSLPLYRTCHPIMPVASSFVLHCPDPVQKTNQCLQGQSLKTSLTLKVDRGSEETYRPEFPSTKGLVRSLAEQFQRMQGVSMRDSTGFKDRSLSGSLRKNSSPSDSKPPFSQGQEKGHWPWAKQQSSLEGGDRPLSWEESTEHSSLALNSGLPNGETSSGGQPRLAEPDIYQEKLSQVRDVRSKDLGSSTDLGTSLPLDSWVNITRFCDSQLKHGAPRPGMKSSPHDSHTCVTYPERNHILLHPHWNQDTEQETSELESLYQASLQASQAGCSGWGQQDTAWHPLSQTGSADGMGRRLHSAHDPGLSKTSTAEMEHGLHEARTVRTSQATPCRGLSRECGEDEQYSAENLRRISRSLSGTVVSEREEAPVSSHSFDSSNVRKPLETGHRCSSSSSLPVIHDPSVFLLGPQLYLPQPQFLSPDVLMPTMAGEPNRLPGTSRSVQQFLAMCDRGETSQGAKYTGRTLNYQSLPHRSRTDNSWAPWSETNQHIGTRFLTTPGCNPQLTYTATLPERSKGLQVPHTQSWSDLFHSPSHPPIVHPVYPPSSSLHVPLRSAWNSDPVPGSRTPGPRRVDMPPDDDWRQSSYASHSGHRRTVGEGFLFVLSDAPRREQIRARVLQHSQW
Chain of UniProt O00487 (O00487 whole entry): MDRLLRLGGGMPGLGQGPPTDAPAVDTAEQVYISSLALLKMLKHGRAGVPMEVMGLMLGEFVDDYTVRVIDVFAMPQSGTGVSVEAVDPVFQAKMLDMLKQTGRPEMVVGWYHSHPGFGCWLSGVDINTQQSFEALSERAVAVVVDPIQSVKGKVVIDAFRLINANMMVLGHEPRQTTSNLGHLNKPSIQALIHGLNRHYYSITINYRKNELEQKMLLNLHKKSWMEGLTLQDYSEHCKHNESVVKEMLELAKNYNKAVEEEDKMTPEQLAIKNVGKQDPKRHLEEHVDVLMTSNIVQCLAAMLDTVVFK
Chain of USP46 (P62068 whole entry): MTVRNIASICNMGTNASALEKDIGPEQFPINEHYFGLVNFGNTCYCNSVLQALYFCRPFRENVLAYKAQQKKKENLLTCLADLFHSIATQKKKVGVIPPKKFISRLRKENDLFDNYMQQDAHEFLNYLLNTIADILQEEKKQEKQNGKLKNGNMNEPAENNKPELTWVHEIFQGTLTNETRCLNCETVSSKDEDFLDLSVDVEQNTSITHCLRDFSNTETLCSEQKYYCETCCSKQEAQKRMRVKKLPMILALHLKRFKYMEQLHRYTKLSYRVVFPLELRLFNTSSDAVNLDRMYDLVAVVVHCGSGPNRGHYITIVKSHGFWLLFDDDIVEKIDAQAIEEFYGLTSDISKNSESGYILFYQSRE

Cc1cccn2cc(CCNC(=O)CCl)nc12.Cl
inactive: USP42 0.274 | USP46 -0.16 | USP47 0.127 | USP48 -0.182 | USP5 -0.331 | USP54 0.0379 | USP7 -0.51 | USP8 -0.181 | USP9X -0.145 | UniProt O00487 -0.197
